Design in all cases: scale not given: direction of the effect not stated beside the values
The target of assay [1] is Protein translocase subunit SecA (Escherichia coli (strain K12)) (UniProt P10408). The assay can be described thus: Assay to Identify E. coli SecA ATPase Inhibitors. To be noted: 30 µM. The assay is classed as functional.
For assay [2], the target named is T1, Ubiquitin-activating enzyme e1, putative (Leishmania donovani (strain BPK282A1)) (UniProt E9BSI1).
T1 sequence (whole entry): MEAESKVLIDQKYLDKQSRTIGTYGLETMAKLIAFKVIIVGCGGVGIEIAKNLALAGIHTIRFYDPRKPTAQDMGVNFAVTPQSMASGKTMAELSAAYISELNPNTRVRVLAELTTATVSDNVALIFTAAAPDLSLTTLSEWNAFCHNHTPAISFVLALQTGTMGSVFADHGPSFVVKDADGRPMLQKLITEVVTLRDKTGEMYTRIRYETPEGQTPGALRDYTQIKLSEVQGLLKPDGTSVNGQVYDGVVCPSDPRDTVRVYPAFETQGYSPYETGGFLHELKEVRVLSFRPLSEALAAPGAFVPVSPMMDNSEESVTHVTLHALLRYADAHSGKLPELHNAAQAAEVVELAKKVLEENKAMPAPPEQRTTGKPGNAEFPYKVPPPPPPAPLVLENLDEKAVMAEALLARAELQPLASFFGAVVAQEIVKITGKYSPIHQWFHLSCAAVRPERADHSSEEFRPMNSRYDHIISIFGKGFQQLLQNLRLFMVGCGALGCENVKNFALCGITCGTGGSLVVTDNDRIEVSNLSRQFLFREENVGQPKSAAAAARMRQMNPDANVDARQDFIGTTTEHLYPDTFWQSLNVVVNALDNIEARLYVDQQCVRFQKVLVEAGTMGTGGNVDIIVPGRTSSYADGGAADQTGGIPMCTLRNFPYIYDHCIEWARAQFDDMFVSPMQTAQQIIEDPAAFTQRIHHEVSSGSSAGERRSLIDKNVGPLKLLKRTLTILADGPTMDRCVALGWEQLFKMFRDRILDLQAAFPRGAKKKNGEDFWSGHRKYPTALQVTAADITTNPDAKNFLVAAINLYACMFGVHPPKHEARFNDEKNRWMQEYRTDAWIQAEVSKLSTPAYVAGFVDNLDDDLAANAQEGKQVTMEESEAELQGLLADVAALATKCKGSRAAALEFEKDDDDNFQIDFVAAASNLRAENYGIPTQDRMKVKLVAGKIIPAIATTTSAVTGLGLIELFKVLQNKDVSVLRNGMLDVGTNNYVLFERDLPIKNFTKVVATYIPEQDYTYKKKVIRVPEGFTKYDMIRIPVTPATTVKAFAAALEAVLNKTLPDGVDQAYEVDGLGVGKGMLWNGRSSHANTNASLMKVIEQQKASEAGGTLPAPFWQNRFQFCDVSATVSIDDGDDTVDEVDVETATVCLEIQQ
In words: Leishmania donovani Ubiquitin Activating Enzyme (LdE1). The format is functional. The following applies: 30 µM.

Assay [3] deals with AMP-activated protein kinase, AMPK (Homo sapiens) (UniProt P54646+O43741+P54619+Q9UGJ0+Q9Y478+Q13131+Q9UGI9). The assay can be described thus: AMP-dependent Kinase enzyme assay. An in vitro enzyme assay that detects ADP turnover that is directly proportional to AMPK activity. This uses naive AMPK that is activated during the assay with MK-8722. The assay is classed as functional. To be noted: 30 µM.

The target of assay [4] is Sialic acid-binding Ig-like lectin 9 (Homo sapiens) (UniProt Q9Y336). In words: Hs-Siglec9 ALPHAscreen SOP 20170721. To be noted: 10 µM. For orientation: Alpha assays give light when donor and acceptor beads are brought close together.
The test system of assay [5] is Trypanosoma cruzi. The assay can be described thus: Trypanosoma cruzi phosphomannomutase and mannose-1-phosphate guanylyltransferase assay. The format is functional. To be noted: 10 µM.
In assay [6] the target is T2, Arginase-2, mitochondrial (Homo sapiens) (UniProt P78540).
T2 sequence (whole entry): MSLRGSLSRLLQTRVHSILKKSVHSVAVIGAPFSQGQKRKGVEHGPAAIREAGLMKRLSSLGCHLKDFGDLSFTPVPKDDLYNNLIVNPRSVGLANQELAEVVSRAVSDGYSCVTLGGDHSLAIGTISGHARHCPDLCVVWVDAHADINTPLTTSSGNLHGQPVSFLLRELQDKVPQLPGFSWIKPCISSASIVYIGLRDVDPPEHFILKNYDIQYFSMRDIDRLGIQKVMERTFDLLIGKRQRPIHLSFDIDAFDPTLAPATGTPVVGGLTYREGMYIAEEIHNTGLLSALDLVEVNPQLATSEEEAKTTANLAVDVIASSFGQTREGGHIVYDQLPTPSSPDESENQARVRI
In words: in vitro enzyme assay to detect the production of urea directly proportional to the activity of Arginase II. Also: in the data most compounds retested in dose-response had high values. The format is functional. The following applies: 33.3 µM.

Assay [7] deals with T3, Proteasome subunit beta (Trypanosoma cruzi) (UniProt O96673).
T3 sequence (whole entry): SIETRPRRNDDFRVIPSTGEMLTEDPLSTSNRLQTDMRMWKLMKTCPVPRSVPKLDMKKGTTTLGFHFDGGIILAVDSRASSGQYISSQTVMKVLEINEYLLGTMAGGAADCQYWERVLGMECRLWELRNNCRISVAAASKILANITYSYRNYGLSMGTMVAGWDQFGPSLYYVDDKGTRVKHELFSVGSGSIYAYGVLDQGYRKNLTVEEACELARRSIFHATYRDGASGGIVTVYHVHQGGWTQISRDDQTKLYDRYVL
The assay can be described thus: Trypanosoma cruzi proteasome chymotrypsin-like activity (TcProtChymo) assay. Also: in the data most compounds retested in dose-response had high values. The assay is classed as functional. To be noted: 9.37 µM.

Assay [8] is filed under the species Homo sapiens. In words: To identify inhibition of the IFN signalling (Jak-Stat) pathway via expression of an eGFP reporter gene under the control of an IFN-stimulated response element (ISRE) containing MxA promoter. The format is functional. The following applies: 30 µM.
In assay [9] the target is T4, Tyrosyl-tRNA synthetase, putative (Trypanosoma cruzi (strain CL Brener)) (UniProt Q4DSP6).
T4 sequence (whole entry): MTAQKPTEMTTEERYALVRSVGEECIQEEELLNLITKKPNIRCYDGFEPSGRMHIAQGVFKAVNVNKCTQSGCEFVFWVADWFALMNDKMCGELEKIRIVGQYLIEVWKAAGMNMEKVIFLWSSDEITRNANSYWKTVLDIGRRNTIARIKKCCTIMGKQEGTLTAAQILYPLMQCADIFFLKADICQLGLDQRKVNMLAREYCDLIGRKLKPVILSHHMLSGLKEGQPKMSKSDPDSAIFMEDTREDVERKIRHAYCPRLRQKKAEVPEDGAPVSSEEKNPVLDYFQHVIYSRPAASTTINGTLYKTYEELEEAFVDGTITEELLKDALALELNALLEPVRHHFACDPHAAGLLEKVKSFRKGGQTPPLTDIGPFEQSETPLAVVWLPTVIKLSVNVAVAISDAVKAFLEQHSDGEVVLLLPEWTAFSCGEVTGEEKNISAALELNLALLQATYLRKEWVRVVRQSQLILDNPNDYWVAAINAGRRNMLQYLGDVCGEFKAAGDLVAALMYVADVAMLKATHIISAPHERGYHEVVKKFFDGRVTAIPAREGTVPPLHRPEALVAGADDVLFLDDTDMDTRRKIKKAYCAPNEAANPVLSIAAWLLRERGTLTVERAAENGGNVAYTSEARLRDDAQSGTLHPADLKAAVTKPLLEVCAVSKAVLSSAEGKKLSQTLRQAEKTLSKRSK
The assay can be described thus: Trypanosoma cruzi tyrosyl tRNA synthetase (TcYRS) _High Tyrosine SOP. Also: in the data most compounds retested in dose-response had high values. The format is functional. To be noted: 30 µM.

Assay [10] has as its target T4, Tyrosyl-tRNA synthetase, putative (Trypanosoma cruzi (strain CL Brener)). In words: Trypanosoma cruzi tyrosyl tRNA synthetase (TcYRS) SOP. The assay is classed as functional. The following applies: 30 µM.
Assay [11] has as its target Chromo domain-containing protein 1 (Saccharomyces cerevisiae (strain ATCC 204508 / S288c) (Baker's yeast)) (UniProt P32657). The assay can be described thus: ScCHD-1 Enzyme Inhibition Assay. Also: in the data most compounds retested in dose-response had high values. The format is functional. The following applies: 30 µM.

Each structure is given as a SMILES string. For some of these results: Measured potencies and affinities stand elsewhere.

Protein translocase subunit SecA (Escherichia coli (strain K12)), sequence (P10408 whole entry): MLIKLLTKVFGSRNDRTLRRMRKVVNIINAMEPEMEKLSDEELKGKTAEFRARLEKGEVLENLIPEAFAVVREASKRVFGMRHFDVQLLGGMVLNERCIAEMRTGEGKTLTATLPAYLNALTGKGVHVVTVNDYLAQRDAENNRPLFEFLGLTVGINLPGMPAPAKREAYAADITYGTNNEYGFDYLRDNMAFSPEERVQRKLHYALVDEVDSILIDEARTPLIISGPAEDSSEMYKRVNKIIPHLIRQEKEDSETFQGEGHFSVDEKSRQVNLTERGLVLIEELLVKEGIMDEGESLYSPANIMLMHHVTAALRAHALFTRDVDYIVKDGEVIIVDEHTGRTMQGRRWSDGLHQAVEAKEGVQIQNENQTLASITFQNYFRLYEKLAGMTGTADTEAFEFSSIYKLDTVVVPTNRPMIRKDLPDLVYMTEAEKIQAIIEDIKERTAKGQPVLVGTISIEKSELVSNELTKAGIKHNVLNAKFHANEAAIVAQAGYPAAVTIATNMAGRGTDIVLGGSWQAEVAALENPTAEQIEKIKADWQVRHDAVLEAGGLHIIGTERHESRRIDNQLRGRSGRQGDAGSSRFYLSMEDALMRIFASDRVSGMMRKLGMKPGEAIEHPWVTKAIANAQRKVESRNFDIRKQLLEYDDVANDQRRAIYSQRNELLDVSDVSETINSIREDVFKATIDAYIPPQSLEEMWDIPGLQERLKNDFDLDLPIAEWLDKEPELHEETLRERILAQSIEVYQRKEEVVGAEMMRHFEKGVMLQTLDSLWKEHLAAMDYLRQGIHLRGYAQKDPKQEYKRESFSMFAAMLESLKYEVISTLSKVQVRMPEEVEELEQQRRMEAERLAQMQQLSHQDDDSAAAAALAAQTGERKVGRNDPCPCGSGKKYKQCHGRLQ
Chromo domain-containing protein 1 (Saccharomyces cerevisiae (strain ATCC 204508 / S288c) (Baker's yeast)), sequence (P32657 whole entry, the tested form may be a part): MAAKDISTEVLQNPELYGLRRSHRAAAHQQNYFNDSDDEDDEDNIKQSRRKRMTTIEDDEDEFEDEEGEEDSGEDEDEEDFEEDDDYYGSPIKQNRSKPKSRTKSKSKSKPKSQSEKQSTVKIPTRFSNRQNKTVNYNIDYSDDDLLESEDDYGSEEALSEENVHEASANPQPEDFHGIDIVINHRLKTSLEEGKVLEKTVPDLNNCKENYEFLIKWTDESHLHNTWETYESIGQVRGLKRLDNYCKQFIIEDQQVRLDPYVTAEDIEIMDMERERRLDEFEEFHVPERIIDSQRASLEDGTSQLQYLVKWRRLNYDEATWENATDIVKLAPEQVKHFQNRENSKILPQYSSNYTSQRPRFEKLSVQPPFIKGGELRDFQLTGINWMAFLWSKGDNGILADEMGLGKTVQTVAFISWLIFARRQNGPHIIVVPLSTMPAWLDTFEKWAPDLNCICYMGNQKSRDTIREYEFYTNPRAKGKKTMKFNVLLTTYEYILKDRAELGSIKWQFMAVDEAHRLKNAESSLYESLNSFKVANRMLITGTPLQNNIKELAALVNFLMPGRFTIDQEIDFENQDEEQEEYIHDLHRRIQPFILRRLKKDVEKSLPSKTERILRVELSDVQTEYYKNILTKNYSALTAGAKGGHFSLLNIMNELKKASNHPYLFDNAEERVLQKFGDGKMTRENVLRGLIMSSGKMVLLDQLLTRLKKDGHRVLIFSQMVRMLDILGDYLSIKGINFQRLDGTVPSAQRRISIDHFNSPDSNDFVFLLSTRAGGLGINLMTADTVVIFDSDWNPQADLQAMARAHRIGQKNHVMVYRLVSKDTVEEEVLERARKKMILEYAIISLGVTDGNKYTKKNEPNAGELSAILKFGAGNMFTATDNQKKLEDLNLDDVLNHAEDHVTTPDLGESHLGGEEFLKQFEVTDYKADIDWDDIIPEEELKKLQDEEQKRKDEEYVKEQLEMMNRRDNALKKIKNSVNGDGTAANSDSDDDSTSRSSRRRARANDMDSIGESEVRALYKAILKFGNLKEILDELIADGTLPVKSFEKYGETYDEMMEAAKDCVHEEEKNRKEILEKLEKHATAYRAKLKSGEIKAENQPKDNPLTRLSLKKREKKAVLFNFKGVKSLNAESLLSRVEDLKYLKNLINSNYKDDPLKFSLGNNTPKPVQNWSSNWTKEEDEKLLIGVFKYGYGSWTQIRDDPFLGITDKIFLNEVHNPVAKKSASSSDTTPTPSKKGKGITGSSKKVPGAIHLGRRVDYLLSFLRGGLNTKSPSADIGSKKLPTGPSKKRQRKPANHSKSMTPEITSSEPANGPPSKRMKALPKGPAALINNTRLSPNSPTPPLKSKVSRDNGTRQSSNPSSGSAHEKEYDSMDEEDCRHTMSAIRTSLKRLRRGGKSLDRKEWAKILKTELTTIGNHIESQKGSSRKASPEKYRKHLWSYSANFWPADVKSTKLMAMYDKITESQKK
Sialic acid-binding Ig-like lectin 9 (Homo sapiens), sequence (Q9Y336 whole entry): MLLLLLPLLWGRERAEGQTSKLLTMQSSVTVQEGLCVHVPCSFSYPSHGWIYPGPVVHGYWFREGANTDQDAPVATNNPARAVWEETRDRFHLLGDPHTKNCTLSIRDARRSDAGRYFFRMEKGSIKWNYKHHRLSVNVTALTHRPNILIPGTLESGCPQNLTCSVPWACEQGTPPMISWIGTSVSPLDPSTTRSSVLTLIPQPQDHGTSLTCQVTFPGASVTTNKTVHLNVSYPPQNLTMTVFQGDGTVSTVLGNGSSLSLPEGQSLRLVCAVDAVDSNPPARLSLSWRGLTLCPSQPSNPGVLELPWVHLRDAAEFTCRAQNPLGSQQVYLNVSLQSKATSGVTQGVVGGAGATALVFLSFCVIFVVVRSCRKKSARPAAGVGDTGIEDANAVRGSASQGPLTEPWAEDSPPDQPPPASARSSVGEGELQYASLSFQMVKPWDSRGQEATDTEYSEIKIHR

Regarding `Cc1cnn(CCC(=O)N2CCCC(c3nc(C)no3)C2)c1` (stereo not drawn), the Percent Effect in assay [1] was -3.87%; in assay [2], 24.3%; in [3], -8.95%; in assay [4], -1.06%; in [5] it was 5.94%; in [6], -4.41%. Moreover, the Percent Effect in assay [7] is 16.9%; in [8] it was 11.1%; in assay [9], 4.43%; in assay [10] it was 23.5%; in [11], -10.1%.
As to `N#Cc1ccccc1N1CCCN(C(=O)CCc2nccs2)CC1`, the Percent Effect in assay [1] is -2.01%; in [2] it was 12.7%; in assay [3], -0.172%; in assay [4], 4.85%; in assay [5], -4.25%; in assay [6], 5.7%. The Percent Effect in assay [7] is 3.36%; in [8], 17.5%; in [9] it was 3.45%; in assay [10] it was 11.4%; in assay [11], -6.41%.
As to `CCn1cnnc1C1CCN(C(=O)C(OC)c2ccccc2)CC1` (stereo not drawn), the Percent Effect was -2.02% in assay [1]; 18.2% in assay [2]; 6.32% in assay [3]; -9.96% in assay [4]; 5.58% in [5]; -1.05% in assay [6]. Also, the Percent Effect in [7] is 17.9%; in assay [8], -11%; in assay [9], 8.57%; in [10], 18.8%; in assay [11], -17.7%.
With `COc1ccc(C)cc1CN(C)Cc1nc2c(cnn2C)c(=O)[nH]1`, the Percent Effect is -1.35% in assay [1]; 18.4% in assay [2]; 1.85% in assay [3]; 2.21% in [4]; 2.52% in assay [5]; -4.32% in assay [6]. For the same molecule, the Percent Effect in assay [7] was 7.02%; in assay [8], 7.09%; in assay [9], 9.36%; in assay [10], 23.5%; in assay [11] it was -5.71%.
With `CC(=O)N1CCCC1c1cccc(Cc2ccc(F)cc2)n1` (stereo not drawn), the Percent Effect in assay [1] is -4.97%; in [2], 5.33%; in assay [3], 10.8%; in assay [4], 3.6%; in assay [5], 5.91%; in [6], -0.233%. For the same molecule, the Percent Effect turned out to be 5.37% in [7]; 15.6% in [8]; 4.25% in [9]; 8.97% in [10]; 1.18% in assay [11].
As for `O=C(NCCNc1ncccn1)N1CCCC(C(F)(F)F)C1` (stereo not drawn), the Percent Effect in assay [1] is -2.28%; in assay [2], 10.8%; in assay [3], 3.11%; in [4] it was -0.403%; in assay [5] it was -2.12%; in assay [6] it was -1.43%. Moreover, the Percent Effect in assay [7] was 7.59%; in [8], 6.58%; in assay [9], 4.76%; in assay [10] it was 19.5%; in assay [11], -5.39%.
Turning to `Cc1ccc(-n2nnc(C(=O)NS(C)(=O)=O)c2C2CC2)cc1`, the Percent Effect was -1.84% in assay [1]; 0% in assay [2]; -7.9% in [3]; 0.772% in assay [4]; 7.52% in assay [5]; -1.66% in [6]. Besides, the Percent Effect in assay [7] is -0.179%; in assay [8], 12.9%; in assay [9] it was 2.97%; in assay [10], 13.4%; in [11], 3.65%.
For the molecule `Cn1ccc(CN2CCC(CO)CC2)cc1=O`, the Percent Effect in assay [1] was -3.9%; in assay [2], -1.27%; in assay [3], 2.26%; in assay [4], 0.971%; in [5] it was -4.41%; in assay [6], 2.8%. In addition, the Percent Effect is 1.03% in assay [7]; 26.1% in assay [8]; -2.08% in [9]; 10.1% in assay [10]; -1.56% in assay [11].

(Values after ChEMBL document CHEMBL3988442, “University of Dundee, Small-Polar-MMV Screening Library” (2021).)
